From PubChem BioAssay (NCATS) come the findings set out here.

Experiment [1] has as its system HaCat. As to the kind of experiment: Cytotoxic Profiling of Annotated Libraries Using Quantitative High-Throughput Screening (AID 1296008). Further: nearly all actives have a fitted effect of over 60% in size. The settings on record: Five cell lines viability, CellTiter-Glo ATP luminescence, 48-72 h; max response: stronger effect = lower value. In a few lines:
(§1)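 Cytotoxicity was measured as CellTiter-Glo ATP luminescence, read after 10 min at room temperature. Compound treatment of the cells lasted 48 or 72 hr at 37 degrees Celsius in a qHTS format.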
In general terms: ATP-based viability assays read luminescence as a measure of living cells.

Experiment [2] deals with NIH3T3. The experiment is described as above. The settings on record: Five cell lines viability, CellTiter-Glo ATP luminescence, 48-72 h; max response: stronger effect = lower value. In a few lines:
as §1

For experiment [3], the system named is HACAT. The experiment is described as follows: qHTS assay to identify novel small-molecules to repurpose for Merkel cell carcinoma treatment (AID 1296009). Further: nearly all actives have a fitted effect of over 60% in size. The settings on record: MCC and control cell lines, CellTiter-Glo viability, 72 h; at 44.8 µM (top of the series) unless noted. Put shortly:
(§2)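 Cell viability, measured as CellTiter-Glo luminescence, was normalized between DMSO and no-cell wells. The cells had been exposed to 8- or 11-point compound dilutions for 72 hr at 37 degree celsius.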
(In general: Quantitative high-throughput screening tests each substance at several concentrations.)

For experiment [4], the system named is HEK293T. The description is as above. The settings on record: MCC and control cell lines, CellTiter-Glo viability, 72 h; at 44.8 µM (top of the series) unless noted. In a few lines:
as §2

Experiment [5] deals with MCC-13. Described as above. The settings on record: MCC and control cell lines, CellTiter-Glo viability, 72 h; series mostly up to 46 µM. Put shortly: as §2
For experiment [6], the system named is MCC-26. The experiment is described as above. The settings on record: MCC and control cell lines, CellTiter-Glo viability, 72 h; series mostly up to 46 µM. In a few lines: as §2
In experiment [7] the test system is MKL-1. The experiment is described as above. The settings on record: MCC and control cell lines, CellTiter-Glo viability, 72 h; series mostly up to 46 µM. In a few lines: as §2
Experiment [8] concerns MKL-2. The description is as above. The settings on record: MCC and control cell lines, CellTiter-Glo viability, 72 h; series mostly up to 46 µM. Put shortly:
as §2

Experiment [9] concerns UISO. The description is as above. The settings on record: MCC and control cell lines, CellTiter-Glo viability, 72 h; series mostly up to 46 µM. In a few lines:
as §2

The subject of experiment [10] is WaGa. The experiment is described as above. The settings on record: MCC and control cell lines, CellTiter-Glo viability, 72 h; series mostly up to 46 µM. Put shortly: as §2
Experiment [11] concerns C33A. As to the kind of experiment: Primary qHTS to identify gynecologic anti-cancer compounds using libraries of approved drugs and bioactive compounds (AID 1345084). Further: nearly all actives have a fitted effect of over 55% in size. Further: potency means the concentration at half of the fitted maximal effect. The settings on record: Gynecologic cancer cell panel viability, ATPlite luminescence, 48 h; series mostly up to 57.5 µM. Put shortly: (§3)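 Cell viability after 48 h drug treatment, ATPlite luminescence readout; five doses.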

Experiment [12] concerns CAOV3. The experiment is described as above. The settings on record: Gynecologic cancer cell panel viability, ATPlite luminescence, 48 h; series mostly up to 57.5 µM. In a few lines: as §3
For experiment [13], the system named is CASKI. Described as above. The settings on record: Gynecologic cancer cell panel viability, ATPlite luminescence, 48 h; series mostly up to 57.5 µM. Put shortly: as §3
In experiment [14] the test system is Es-2. The description is as above. The settings on record: Gynecologic cancer cell panel viability, ATPlite luminescence, 48 h; series mostly up to 57.5 µM. In a few lines: as §3
Experiment [15] deals with HeLa. Described as above. The settings on record: Gynecologic cancer cell panel viability, ATPlite luminescence, 48 h; series mostly up to 57.5 µM. In a few lines: as §3
Experiment [16] concerns Hek293T. Described as above. The settings on record: Gynecologic cancer cell panel viability, ATPlite luminescence, 48 h, control line for the selectivity index; series mostly up to 57.5 µM. Put shortly:
as §3

The subject of experiment [17] is JEG-3. The experiment is described as above. The settings on record: Gynecologic cancer cell panel viability, ATPlite luminescence, 48 h; series mostly up to 57.5 µM. Put shortly:
as §3

Experiment [18] relates to OV90. Described as above. The settings on record: Gynecologic cancer cell panel viability, ATPlite luminescence, 48 h; series mostly up to 57.5 µM. In a few lines:
as §3

The test system of experiment [19] is NIH3T3. The experiment is described as follows: qHTS assay to identify novel small-molecules to repurpose for Merkel cell carcinoma treatment (AID 1296009). Further: nearly all actives have a fitted effect of over 60% in size. The settings on record: MCC and control cell lines, CellTiter-Glo viability, 72 h; at 44.8 µM (top of the series) unless noted. Put shortly: as §2

Structures are written as SMILES. Results filed as inconclusive are left out. Values without a mark were called inactive. Calls of active or inactive are those of the source. The call rests on the fitted dose curve; in most records, active means well fitted curve in the direction sought with a large enough effect; inconclusive means small, poorly fitted or top-dose-only effect, or another doubt; inactive means no such curve, though single readings can be large; an effect the other way counts as inactive or inconclusive.
On the % scale 0 is the no-effect control and ±100 the full control effect.

On to `O=C1CC(c2ccc(Cl)cc2)CC(=O)N1`, for which the result in [1], in experiment [3] and in experiment [4] was inactive. Also, in experiment [2], the max response is -1.3%. In addition, the Potency entry in [5], in experiment [6], in experiment [7], in [8], in experiment [9] and in [10] was “inactive” each time. For the same molecule, the Potency entry in [11], in experiment [12], in experiment [13], in [14], in experiment [15] and in experiment [16] was “inactive” throughout. In addition, the Potency result in [17] and in [18] was “inactive” throughout.

As for `Oc1ccccc1-c1nnco1`, the molecule was called inactive in experiment [1], in experiment [3] and in [4]. The max response in experiment [2] is 1.39%. In addition, the Potency entry in experiment [5], in experiment [6], in [7], in experiment [8], in [9] and in experiment [10] was “inactive” each time. The Potency entry in [11], in experiment [12], in experiment [13], in [14], in [15] and in experiment [16] was “inactive” in each case. Further, the Potency result in experiment [17] and in [18] was “inactive” each time.

Turning to `Cc1ccc2ccc(Cl)cc2n1`, the molecule was called inactive in experiment [1], in experiment [3] and in experiment [4]. Moreover, the max response in experiment [2] was 3.19%. The Potency result in [5], in experiment [6], in experiment [7], in [8], in experiment [9] and in [10] was “inactive” each time. Further, the Potency result in experiment [11], in experiment [12], in experiment [13], in [14], in [15] and in experiment [16] was “inactive” throughout. The Potency entry in experiment [17] and in [18] was “inactive” throughout.

Turning to `CCN(CC)CC(=O)OCC(=O)[C@@]1(O)CC[C@H]2[C@@H]3CCC4=CC(=O)CC[C@]4(C)[C@H]3[C@@H](O)C[C@@]21C`, the molecule was called inactive in experiment [1], in [2], in [3] and in [19]. Moreover, the Potency result in experiment [5], in experiment [6], in experiment [7], in experiment [8], in experiment [9] and in experiment [10] was “inactive” each time. The Potency result in [11], in experiment [12], in experiment [13], in [14], in experiment [15] and in [16] was “inactive” each time. In addition, the Potency result in experiment [17] and in [18] was “inactive” in each case.

As to `C[C@H]1C[C@@H]2[C@H]([C@@H](O)C[C@@]3(C)[C@H]2CC[C@]3(O)C(=O)CO)[C@@]2(C)C=CC(=O)C=C12`, the molecule was called inactive in experiment [1], in experiment [3] and in [4]. The max response in experiment [2] is 0.285%. The Potency entry in experiment [5], in experiment [6], in experiment [7], in [8], in experiment [9] and in [10] was “inactive” throughout. The Potency entry in experiment [11], in experiment [12], in [13], in [14], in [15] and in experiment [16] was “inactive” throughout. For the same molecule, the Potency result in experiment [17] and in experiment [18] was “inactive” in each case.

For the molecule `COc1ccc2c(c1)CCCC2=O`, the molecule was called inactive in [1], in experiment [2], in [3] and in experiment [19]. The Potency result in [5], in experiment [6], in [7], in experiment [8], in [9] and in experiment [10] was “inactive” each time. The Potency entry in experiment [11], in experiment [12], in [13], in experiment [14], in experiment [15] and in [16] was “inactive” in each case. The Potency entry in experiment [17] and in [18] was “inactive” throughout.

With `COC(=O)CCCCC(CCSS/C(CCO)=C(\C)N(C=O)Cc1cnc(C)nc1N)SC(C)=O` (configuration not stated), the molecule was classed as inactive in experiment [1], in experiment [2], in experiment [3], in [4] and in experiment [19]. Besides, the Potency result in experiment [5], in experiment [6], in experiment [7], in experiment [8], in experiment [9] and in experiment [10] was “inactive” in each case. Further, the Potency entry in [11], in experiment [12], in [13], in experiment [14], in experiment [15] and in [16] was “inactive” each time. Also, the Potency entry in experiment [17] and in experiment [18] was “inactive” in each case.

With `CC(CC(C#N)(c1ccccc1)C(C)C)N(C)C` (configuration not stated), the molecule was classed as inactive in experiment [1], in experiment [2], in experiment [3], in [4] and in experiment [19]. Moreover, the Potency entry in [5], in experiment [6], in experiment [7], in experiment [8], in [9] and in experiment [10] was “inactive” in each case. Also, the Potency result in [11], in [12], in experiment [13], in experiment [14], in experiment [15] and in [16] was “inactive” throughout. Besides, the Potency result in experiment [17] and in experiment [18] was “inactive” throughout.

On to `CCOC(=O)C(O)c1ccccc1` (configuration not stated), for which the call in [1], in [3] and in experiment [4] was inactive. The max response in experiment [2] is 0.37%. In addition, the Potency result in experiment [5], in experiment [6], in [7], in experiment [8], in experiment [9] and in experiment [10] was “inactive” each time. Moreover, the Potency entry in [11], in [12], in experiment [13], in experiment [14], in experiment [15] and in [16] was “inactive” each time. The Potency entry in experiment [17] and in experiment [18] was “inactive” throughout.

For the molecule `CC1(C)OC(=O)Nc2ccc(Br)cc21`, the molecule was called inactive in experiment [1], in experiment [3] and in experiment [4]. The max response in experiment [2] is 3.48%. Further, the Potency result in [5], in [6], in experiment [7], in experiment [8], in experiment [9] and in [10] was “inactive” each time. Besides, the Potency entry in experiment [11], in experiment [12], in experiment [13], in [14], in experiment [16] and in experiment [17] was “inactive” in each case. In addition, the Potency entry in experiment [18] was “inactive”. Also, the Potency in [15] was 10 µM (active).

For `O=C(c1ccco1)N1CCNCC1`, the result in experiment [1], in experiment [3] and in experiment [4] was inactive. In addition, in experiment [2], the max response is 4.52%. Besides, the Potency result in experiment [5], in [6], in experiment [7], in experiment [8], in [9] and in experiment [10] was “inactive” throughout. Moreover, the Potency result in experiment [11], in experiment [12], in [13], in experiment [14], in [15] and in experiment [16] was “inactive” throughout. Also, the Potency entry in experiment [17] is “inactive”.

Turning to `O=C(O)CCCC[P+](c1ccccc1)(c1ccccc1)c1ccccc1`, the molecule was classed as inactive in experiment [1], in [3] and in [4]. Further, the max response in [2] is 3.89%. The Potency result in experiment [5], in experiment [6], in [7], in experiment [8], in experiment [9] and in experiment [10] was “inactive” throughout. For the same molecule, the Potency entry in experiment [11], in experiment [12], in experiment [13], in [14], in [15] and in experiment [16] was “inactive” each time. Moreover, the Potency entry in experiment [17] and in experiment [18] was “inactive” throughout.

As for `CC(C)NC(=O)c1ccc(C=O)cc1`, the molecule was called inactive in experiment [1], in experiment [3] and in experiment [4]. For the same molecule, the max response in [2] is 3.81%. The Potency entry in experiment [5], in [6], in [7], in experiment [8], in [9] and in [10] was “inactive” in each case. Besides, the Potency result in [11], in experiment [12], in experiment [13], in [14], in [15] and in experiment [16] was “inactive” throughout. The Potency result in experiment [17] and in experiment [18] was “inactive” in each case.

Turning to `O=C1Nc2cc(Cl)ccc2Oc2ccccc21`, the result in [1], in experiment [3] and in experiment [4] was inactive. Besides, in [2], the max response is -1.14%. Also, the Potency result in experiment [5], in [6], in [7], in [8], in experiment [10] and in [11] was “inactive” in each case. Besides, the Potency entry in experiment [12], in [13], in experiment [14], in experiment [15], in experiment [16] and in experiment [17] was “inactive” each time. Further, in experiment [18], the Potency result was “inactive”.
